Sensor-assay potency score (higher = more potent) data for eleven sequences are collected here from the OligoGym collection.
Also: reference of the scale not given here.

This test has as its target APOA4. The test can be described thus: pooled miR-30 sensor sort-seq; sequence = guide strand. The following applies: shRNA.
Take TCGGCGTTCTTCTTCATCTGGA: the sensor-assay potency score (higher = more potent) is -0.527. Then TTCTTCTGCAGGTCACCTGCGT, with -0.176; and TTCTTCTTCATCTGGAAGGTCA, with -0.417. Then TGAAGTAGTCCCACATCACCGT, with -0.0577; and TCGATCTTGGCCTTGAGCTCGT, with -0.264. As for TCTTTCTCCTTGAAGGTGCTGA, the figure is 0.0406; as for TTCTGGTCGATCTTGGCCTTGA, -0.621. Turning to TTGAAGGTGCTGAAGAAGGAGT, the sensor-assay potency score (higher = more potent) was -1.02. Then TTGGCCTTGAGCTCGTCGGCGT, with -0.576; and TCGGAACTCCTCCACCTGCTGG, with -1.28. Then AAGTAGTCCCACATCACCGTGG, with -0.243.
